Where “and” joins values, the source holds several entries; their conditions need not be identical. Equal values may be shown once. Records with an inconclusive call do not appear. Where a call stands in place of a potency, no number is given. The source holds several records for some structures; these can differ, active in one and inactive in another. Values without a mark were called inactive. Calls of active or inactive are those of the source. The call rests on the fitted dose curve; in most records, active means well fitted curve in the direction sought with a large enough effect in the repeat runs; inconclusive means weak or mixed curves; inactive means no such curve, though single readings can be large; an effect the other way counts as inactive or inconclusive.
Experiment: A CellTox Green Cytotoxicity Assay to monitor cytotoxicity in HEK293 cells - 40 hour (AID 1224871); further: nearly all actives have a fitted effect of over 45% in size
Settings: CellTox Green fluorescence; series mostly up to 76.8 µM; cytotoxicity increase: at the top concentration
Outline: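 Dead-cell fluorescence measured kinetically: asymmetric cyanine dye, HEK293, 600 cells/well, 5 h settle, 23 nL cpd/DMSO, 37 C, reads 0–40 h every 8 h.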

SMILES	Potency	cytotoxicity increase
Cc1cc(Cl)ccc1OC(C)C(=O)O (centres undefined)	inactive	–
CCOP(=S)(OCC)Oc1cc(C)nc(C(C)C)n1	inactive	–
Nc1ncc([N+](=O)[O-])s1	inactive	–
FC(F)(F)c1ccc(Cl)cc1	inactive	–
O=C(O)COc1ccccc1	inactive	–
CN(C)CCC#N	inactive	–
CCSC(=O)N1CCCCCC1	inactive	–
C/C=C/c1ccc2c(c1)OCO2	–	2.6%
CCOc1ccc(N)cc1	inactive	–
CCOP(=S)(OCC)Oc1ccc([N+](=O)[O-])cc1	inactive	–
COS(=O)(=O)OC	inactive	–
Nc1ccc([As](=O)(O)O)cc1	inactive	–
OCC(O)CCl (centres undefined)	inactive	–
Nc1nc(N)nc(NC2CC2)n1	inactive	–
C=CCN=C=S	inactive	–
CNC(=O)O/N=C/C(C)(C)SC	inactive	–
Cc1ccc(N=C=O)cc1N=C=O	inactive	–
O=C(O)c1cc(Oc2ccc(C(F)(F)F)cc2Cl)ccc1[N+](=O)[O-]	inactive	–
Cc1cccc(C)c1N	inactive	–
CNC(=O)O/N=C/C(C)(C)S(C)(=O)=O	inactive	–
[N-]=[N+]=CC(=O)OC[C@H](N)C(=O)O	–	0% [at 35.3 µM]
C=CC(=O)OCC(CC)CCCC (centres undefined)	inactive	–
Sc1ccccc1	inactive	–
Nc1ccc(N)cc1	inactive	–
CSc1nnc(C(C)(C)C)c(=O)n1N	inactive	–
CNC(=O)Oc1cccc2ccccc12	inactive	–
O=C/C=C/c1ccccc1	inactive	–
C[C@H]1C(=O)O[C@@H]2CCN3CC=C(COC(=O)[C@](C)(O)[C@]1(C)O)[C@H]23	inactive	–
Nc1cccc(Cl)c1	inactive	–
COc1cc(-c2ccc(N)c(OC)c2)ccc1N	inactive	–

Experiment: qHTS RealTime-Glo MT Cell Viability Assay in HEK293 cells - 16 hour (AID 1224872); further: top concentration of the series differs between compounds; nearly all actives have a fitted effect of over 50% in size
Settings: RealTime-Glo luminescence; series mostly up to 76.8 µM; activity change, negative = cytotoxicity: at the top concentration
Outline: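 Luminescence generated by NanoLuc from substrate produced by living HEK293 cells served as the viability signal. Each value reflects the reading at its stated time point during continuous 40 h compound exposure at 37 C.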

SMILES	outcome	activity change, negative = cytotoxicity [%]
Cc1cc(Cl)ccc1OC(C)C(=O)O (centres undefined)	inactive	–
CCOP(=S)(OCC)Oc1cc(C)nc(C(C)C)n1	inactive	–
Nc1ncc([N+](=O)[O-])s1	inactive	–
FC(F)(F)c1ccc(Cl)cc1	inactive	–
O=C(O)COc1ccccc1	inactive	–
CN(C)CCC#N	inactive	–
CCSC(=O)N1CCCCCC1	inactive	–
C/C=C/c1ccc2c(c1)OCO2	inactive	–
CCOc1ccc(N)cc1	inactive	–
CCOP(=S)(OCC)Oc1ccc([N+](=O)[O-])cc1	inactive	–
COS(=O)(=O)OC	inactive	–
Nc1ccc([As](=O)(O)O)cc1	inactive	–
OCC(O)CCl (centres undefined)	inactive	–
Nc1nc(N)nc(NC2CC2)n1	inactive	–
C=CCN=C=S	inactive	–
CNC(=O)O/N=C/C(C)(C)SC	inactive	–
Cc1ccc(N=C=O)cc1N=C=O	inactive	–
O=C(O)c1cc(Oc2ccc(C(F)(F)F)cc2Cl)ccc1[N+](=O)[O-]	inactive	–
Cc1cccc(C)c1N	inactive	–
CNC(=O)O/N=C/C(C)(C)S(C)(=O)=O	inactive	–
[N-]=[N+]=CC(=O)OC[C@H](N)C(=O)O	inactive	–
C=CC(=O)OCC(CC)CCCC (centres undefined)	inactive	–
Sc1ccccc1	inactive	–
Nc1ccc(N)cc1	inactive	–
CSc1nnc(C(C)(C)C)c(=O)n1N	inactive	–
CNC(=O)Oc1cccc2ccccc12	inactive	–
O=C/C=C/c1ccccc1	inactive	–
C[C@H]1C(=O)O[C@@H]2CCN3CC=C(COC(=O)[C@](C)(O)[C@]1(C)O)[C@H]23	inactive	–
Nc1cccc(Cl)c1	–	5.03
COc1cc(-c2ccc(N)c(OC)c2)ccc1N	inactive	–

Experiment: qHTS RealTime-Glo MT Cell Viability Assay in HepG2 cells - 8 hour (AID 1224873); further: nearly all actives have a fitted effect of over 55% in size
Settings: RealTime-Glo luminescence; series mostly up to 76.8 µM; viability change, negative = cytotoxic: at the top concentration
Outline: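 Real-time viability: cells seeded at 600 per well together with NanoLuc and cell-permeant prosubstrate, compounds added after 5 h incubation. Luminescence tracked at 0, 8, 16, 24, 32 and 40 h of exposure.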

SMILES	outcome
Cc1cc(Cl)ccc1OC(C)C(=O)O (centres undefined)	inactive
CCOP(=S)(OCC)Oc1cc(C)nc(C(C)C)n1	inactive
Nc1ncc([N+](=O)[O-])s1	inactive
FC(F)(F)c1ccc(Cl)cc1	inactive
O=C(O)COc1ccccc1	inactive
CN(C)CCC#N	inactive
CCSC(=O)N1CCCCCC1	inactive
C/C=C/c1ccc2c(c1)OCO2	inactive
CCOc1ccc(N)cc1	inactive
CCOP(=S)(OCC)Oc1ccc([N+](=O)[O-])cc1	inactive
COS(=O)(=O)OC	inactive
Nc1ccc([As](=O)(O)O)cc1	inactive
OCC(O)CCl (centres undefined)	inactive
Nc1nc(N)nc(NC2CC2)n1	inactive
C=CCN=C=S	inactive
CNC(=O)O/N=C/C(C)(C)SC	inactive
Cc1ccc(N=C=O)cc1N=C=O	inactive
O=C(O)c1cc(Oc2ccc(C(F)(F)F)cc2Cl)ccc1[N+](=O)[O-]	inactive
Cc1cccc(C)c1N	inactive
CNC(=O)O/N=C/C(C)(C)S(C)(=O)=O	inactive
[N-]=[N+]=CC(=O)OC[C@H](N)C(=O)O	inactive
C=CC(=O)OCC(CC)CCCC (centres undefined)	inactive
Sc1ccccc1	inactive
Nc1ccc(N)cc1	inactive
CSc1nnc(C(C)(C)C)c(=O)n1N	inactive
CNC(=O)Oc1cccc2ccccc12	inactive
O=C/C=C/c1ccccc1	inactive
C[C@H]1C(=O)O[C@@H]2CCN3CC=C(COC(=O)[C@](C)(O)[C@]1(C)O)[C@H]23	inactive
Nc1cccc(Cl)c1	inactive
COc1cc(-c2ccc(N)c(OC)c2)ccc1N	inactive

Experiment: qHTS RealTime-Glo MT Cell Viability Assay in HEK293 cells - 40 hour (AID 1224874); further: nearly all actives have a fitted effect of over 50% in size; further: potency means the concentration at half of the fitted maximal effect
Settings: RealTime-Glo luminescence; max response: stronger effect = lower value
Outline: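 600 HEK293 cells per well, dispensed already mixed with RealTime-Glo MT reagents. Compound dosing came 5 h later. The same wells were read for luminescence at 0, 8, 16, 24, 32 and 40 h of exposure at 37 C.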

SMILES	max response	Potency
Cc1cc(Cl)ccc1OC(C)C(=O)O (centres undefined)	3.64% and -1.48%	–
CCOP(=S)(OCC)Oc1cc(C)nc(C(C)C)n1	2.72% and 7.6% and 1.58%	–
Nc1ncc([N+](=O)[O-])s1	0.802% and 3.01%	–
FC(F)(F)c1ccc(Cl)cc1	3.01% and 8.11%	–
O=C(O)COc1ccccc1	-2.67% and 2.52% and 5.65%	–
CN(C)CCC#N	6.53% and 12.6%	–
CCSC(=O)N1CCCCCC1	3.34%	12 µM (active)
C/C=C/c1ccc2c(c1)OCO2	-5.98% and -4.01%	–
CCOc1ccc(N)cc1	2.16% and -1.88%	–
CCOP(=S)(OCC)Oc1ccc([N+](=O)[O-])cc1	-18.1% and -17.8%	–
COS(=O)(=O)OC	1.63% and 22.3%	–
Nc1ccc([As](=O)(O)O)cc1	6.3% and -4.26% and 1.01%	–
OCC(O)CCl (centres undefined)	-3.2% and 0.258%	–
Nc1nc(N)nc(NC2CC2)n1	-1.36% and 9.96% and -0.244%	–
C=CCN=C=S	17.8% and 1.95%	–
CNC(=O)O/N=C/C(C)(C)SC	6.31% and 4.21%	–
Cc1ccc(N=C=O)cc1N=C=O	7.57% and -22.1%	–
O=C(O)c1cc(Oc2ccc(C(F)(F)F)cc2Cl)ccc1[N+](=O)[O-]	3.72% [middle of 4 runs]	–
Cc1cccc(C)c1N	-0.963% and 19.7%	–
CNC(=O)O/N=C/C(C)(C)S(C)(=O)=O	3.09% and 0.619%	–
[N-]=[N+]=CC(=O)OC[C@H](N)C(=O)O	8.97% and 11.4%	–
C=CC(=O)OCC(CC)CCCC (centres undefined)	13.3%	–
Sc1ccccc1	0.339% and -2.23% and -0.106%	39.4 µM (active)
Nc1ccc(N)cc1	13.6% and -13%	–
CSc1nnc(C(C)(C)C)c(=O)n1N	-23.1% and -14.9%	–
CNC(=O)Oc1cccc2ccccc12	-29.1% and -20.7% and -13.7%	–
O=C/C=C/c1ccccc1	-0.971% and 11.8% and 2.22%	–
C[C@H]1C(=O)O[C@@H]2CCN3CC=C(COC(=O)[C@](C)(O)[C@]1(C)O)[C@H]23	-22.4% and -7.52% and -7.78%	–
Nc1cccc(Cl)c1	0.922%	21.9 µM (active)
COc1cc(-c2ccc(N)c(OC)c2)ccc1N	-23.4% and -26.2%	37.1 µM (active)

Reference: PubChem BioAssay (Tox21)
